# Epigenetic reg = regulators of epigenetic silencing causing reporter derepression in mouse cells. murine LDR cells, GFP reporter derepression, 30 h. Potency, µM (series often up to 53.9 µM), inactives show at the top dose GFP activation, usual class: activators. 280,000 compounds, 0.2% hits; further: % of control where 0% means no effect; nearly all actives have a fitted effect of over 60% in size
#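 GFP-positive cell count by laser-scanning cytometry (objects 20–120 um) after 30 h, 37 C compound exposure of murine LDR cells; reporter is CMV-GFP integrated at a silenced locus, inducible by HDAC or DNMT inhibitors.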
# VP16 counter = Gal4-VP16 reporter inhibition counter-screen; Drosophila S2 Gal4-VP16 UAS-luciferase, luminescence, 20 h; Potency, µM (top dose mostly 53.6 µM), without a hit: top-dose activity, negative = inhibition, usual class: inhibitors; 310,000 compounds, 3.5% hits; AID 2546;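 further: Gal4-VP16 expression switched on by copper sulfate through the metallothionein promoter; on the % scale 0 is the no-effect control and ±100 the full control effect; nearly all actives have a fitted effect of over 50% in size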
# ClpP mod = qHTS Assay for Activators of ClpP | AID 651965, 2013 | Potency, µM (highest dose often 57.5 µM), for the others: top-dose activity change, negative = active | ATP-dependent Clp protease proteolytic subunit (Bacillus subtilis (strain 168)), P80244 | purified B. subtilis ClpP, FRET peptide cleavage, 20 min | 340,000 compounds, 1.9% hits; active means well fitted falling curve with a large enough effect; inconclusive means small, poorly fitted or top-dose-only effect; inactive means no such curve, though single readings can be large or run the other way; further: the source files actives as falling curves though it sought activators and does not explain the sign; nearly all actives have a fitted effect of over 65% in size
# Target sequence (P80244 whole entry, looked up): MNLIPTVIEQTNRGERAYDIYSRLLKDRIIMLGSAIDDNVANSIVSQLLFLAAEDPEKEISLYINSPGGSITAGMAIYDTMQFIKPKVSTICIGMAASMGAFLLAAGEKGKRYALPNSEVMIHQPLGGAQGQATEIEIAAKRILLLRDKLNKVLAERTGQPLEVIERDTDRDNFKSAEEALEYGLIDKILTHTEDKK
#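 Buffer: 100 mM Tris/HCl pH8, 100 mM KCl, 0.05% low protease BSA, 2.5% glycerol, 0.01% Tween-20. ClpP 10 microg/mL final; 20 min RT; delta FRET normalized to ADEP and DMSO controls.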
# PINK1 expr mod = changes PINK1 expression. 410,000 compounds, 0.2% hits. AID 624263. PINK1 immunofluorescence, high-content cytometry, 24 h. Potency, µM (doses to about 76.6 µM), inactives show at the top dose activation (PINK1 increase), usual class: activators; active means well fitted activation curve with a large enough effect; inconclusive means small, poorly fitted or top-dose-only effect; cell line not stated here; further: % of control where 0% means no effect; nearly all actives have a fitted effect of over 65% in size
#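 PINK1 protein, normally rapidly degraded, was detected by immunofluorescence after 24 hour compound treatment of a stable cell line. Titration data (5 concentrations) came from laser-scanning cytometry, with CCCP-treated wells as controls.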
# RORg inh = ROR gamma (mouse) transcription inhibition. Drosophila S2 Gal4-RORgamma UAS-luciferase reporter, 20 h. Potency, µM (series often up to 53.6 µM), for inactives: top-dose activity change, negative = inhibition, most hits filed as inhibitors. 310,000 compounds, 5.4% hits; further: on the % scale 0 is the no-effect control and ±100 the full control effect; nearly all actives have a fitted effect of over 60% in size
# Target sequence (P51450 whole entry, looked up, the tested form may be a part): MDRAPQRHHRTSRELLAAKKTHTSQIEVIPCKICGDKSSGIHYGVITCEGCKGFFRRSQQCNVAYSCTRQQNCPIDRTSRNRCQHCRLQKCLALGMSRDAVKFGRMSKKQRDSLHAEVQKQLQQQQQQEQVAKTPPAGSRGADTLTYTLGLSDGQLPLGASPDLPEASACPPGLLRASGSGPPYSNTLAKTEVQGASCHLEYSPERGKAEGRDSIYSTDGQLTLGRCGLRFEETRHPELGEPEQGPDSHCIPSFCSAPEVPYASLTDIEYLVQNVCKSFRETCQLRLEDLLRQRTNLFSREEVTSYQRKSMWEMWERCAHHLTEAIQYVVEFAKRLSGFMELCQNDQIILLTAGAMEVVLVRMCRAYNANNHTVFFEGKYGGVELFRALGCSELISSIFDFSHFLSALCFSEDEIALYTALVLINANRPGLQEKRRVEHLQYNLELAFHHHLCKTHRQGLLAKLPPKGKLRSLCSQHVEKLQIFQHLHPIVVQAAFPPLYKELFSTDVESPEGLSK
#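 In this cell-based reporter format, copper sulfate (700 uM final) drives Gal4–ROR gamma fusion expression from a metallothionein promoter in Drosophila Schneider cells; compounds preincubated 1 hr, reporter read after 20 hr at ambient temperature.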
# Sfp inh = inhibitors of Bacillus subtilis Sfp phosphopantetheinyl transferase. 310,000 compounds, 3.5% hits. Biochemical Sfp PPTase activity, qHTS. Potency, µM, without a hit: largest response in the series, negative = inhibition, hits mostly inhibitors;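 further: the enzyme is Sfp with the accession as filed and its product quenches rhodamine fluorescence; 0% = enzyme reaction without inhibitor and -100% = no enzyme wells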
#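 With Hepes-Na pH 7.6 buffer containing 10 mM MgCl2, Sfp (15 nM) modified BHQ-2-YbbR (12.5 uM) using rhodamine-CoA (5 uM). Two reads 30 minutes apart at 525/598 nm yielded each well's rate.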
# * hit, by the source's call; ? = inconclusive; . = no result given; [ ] = another dose, or the depositor's remark. Only some compounds are listed: those with a hit (about 8.1% of all), similar ones and a draw of the others. Unless noted, the call rests on the fitted dose curve; in most records, active means well fitted curve in the direction sought with a large enough effect; inconclusive means small, poorly fitted or top-dose-only effect, or another doubt; inactive means no such curve, though single readings can be large; an effect the other way counts as inactive or inconclusive. Potency means the concentration at half of the fitted maximal effect.
SMILES,Epigenetic reg,VP16 counter,ClpP mod,PINK1 expr mod,RORg inh,Sfp inh
CC1(C)Cc2c(C#N)c(SCc3ccccc3)nc(N3CCOCC3)c2CO1,-1%,-7%,?,17%,4%,-13%
CCc1nc2cc(C(=O)N[C@H]3CCCCNC3=O)cc(NC(=O)c3ccccc3OC)c2n1C,.,.,.,0%,.,.
CCOCc1nnc(NC(=O)CSc2ccccc2)s1,-1%,0%,3%,-1%,-44%,13%
COc1ccc2nc(CC(C)(C)CC(=O)O)c[n+]([O-])c2c1,-1%,6%,16µM*,1%,-2%,23%
C=C1C(=O)CC2=C1[C@](Cc1ccc(F)cc1)(C(=O)OC)N(C(=O)c1ccccc1)C2,.,.,-1%,7%,.,.
COc1ccc(CCn2c(N)c(C(=O)NCc3ccco3)c3nc4ccccc4nc32)cc1,0%,?,32µM*,-3%,?,?
Cn1c2ccccc2c2c(C(=O)NCc3ccco3)cn(C3CCCCC3)c(=O)c21,11%,-3%,-10%,1%,-27%,?
CCCOc1ccc(-c2nonc2NC(=O)c2oc3ccc(Cl)cc3c2C)cc1OCCC,-1%,.,1%,0%,.,.
C/C(=N\NC(=O)c1cccc(N/N=C(\C)c2cc(O)ccc2O)c1)c1cc(O)ccc1O,1%,?,.,1%,6.3µM*,8%
Cc1ccc(C)c(NC(=O)CCCn2c(C)c3cnn(-c4ccccc4)c(=O)c3c2C)c1,11%,.,-1%,2%,.,.
O=S1(=O)CCOCCCN1Cc1ccc(F)cc1,.,.,-1%,.,.,.
Cc1ccc2c(c1)C(c1ccc(F)cc1)N(C(=O)c1cccc(C(F)(F)F)c1)CC(=O)N2 (stereo unspecified),3%,.,-18%,4%,.,.
COC(=O)c1c(NC(C)=O)sc(C(=O)Nc2ccccc2F)c1C,14%,-5%,.,2%,25%,71µM*
N#Cc1cc2c(=O)n3ccccc3nc2n(-c2nnc(SCc3ccc(F)cc3)s2)c1=O,3%,.,4%,0%,.,.
Cc1[nH]n(C(N)=S)c(=O)c1C(c1ccccc1)C(C#N)C#N (stereo unspecified),4%,10µM*,0%,-1%,10µM*,-16%
c1ccc(-c2oc3ncnc(NCCCn4ccnc4)c3c2-c2ccccc2)cc1,-1%,?,?,-3%[38.3 µM],22µM*,?
CCCOC(=O)Nc1nc2ccccc2o1,2%,?,-2%,-1%,14µM*,9%
CCOc1ccc2nc(NC(=S)N(C)C)sc2c1,-3%,1.8µM*,1%,1%,1µM*,40µM*
O=C(CSc1nnc(-c2ccccc2Cl)n1Cc1ccco1)Nc1ccc2c(c1)OCCO2,2%,1%,0%,-2%,-27%,-3%
COC(=O)c1ccc2nc(NC(=O)CN3C(=O)CCC3=O)sc2c1,-1%,-8%,-19%,-2%,2%,28µM*
OCCN1CCN(CC(O)COc2ccc3ccccc3c2)CC1 (stereo unspecified),-2%,-8%,-4%,-2%,-4%,?
C=CCNC(=S)Nc1ccc2nsnc2c1,0%,6%,28µM*,-2%,-32%,10%
COCC(=O)OC/C(O)=C(\C#N)c1nc2ccccc2[nH]1,?,2.8µM*,.,1%,?,12%
COc1ccc(-c2ccc3c(c2)S(=O)(=O)c2cccc(C(=O)NCc4cccc(OC(F)(F)F)c4)c2C3=O)cc1OC,.,.,1%,4.5µM*,.,.
c1csc(-c2ccc3ccccc3n2)c1,-1%,18%,14µM*,2%,-8%,-1%
SMILES,Epigenetic reg,VP16 counter,ClpP mod,PINK1 expr mod,RORg inh,Sfp inh
COc1ccc(C(=O)C(CCC(CNC(C)(C)C)C(=O)c2ccc(OC)cc2)CNC(C)(C)C)cc1 (stereo unspecified),1%,13µM*,28µM*,-1%,?,7%
COc1ccc(C2c3cc(OC)c(OC)cc3CC(=O)N2c2ccc(C)cc2)cc1 (stereo unspecified),2%,.,5%,7%,.,.
O=C(c1ccccc1)N1N=C(c2ccccc2)CC1c1ccccc1O (stereo unspecified),2%,4µM*,.,3%,4.5µM*,10µM*
O=C1c2ccccc2NC(c2cccc(F)c2)N1Cc1ccccc1 (stereo unspecified),.,1%,4%,23%,-13%,0%
O=C(Nc1ccc([N+](=O)[O-])cc1Cl)c1ccccc1O,.,.,-4%,?,.,.
CN(C)c1ccc(/C=C/C=C2/C=Cc3ccccc32)cc1,.,.,0%,1%,.,.
Cc1oc(-c2ccc(F)cc2)cc1-c1nn2c(-c3ccoc3C)nnc2s1,-2%,2%,5%,3%,4%,40µM*
COc1ccc(OC)c(S(=O)(=O)NNC(=S)Nc2ccc3c(c2)OCO3)c1,.,?,-2%,1%,10µM*,9%
Cc1cc(C)n(-c2nnc(C)c(=O)[nH]2)n1,-1%,-10%,1%,9%[38.3 µM],16µM*,63µM*
COc1ccc(S(=O)(=O)N(CC(=O)NCCSc2ccccc2)c2ccc(C)cc2)cc1,0%,.,-1%,-1%,.,.
Cn1c(CSCc2ccccc2Cl)n[nH]c1=S,-1%,-9%,0%,1%,-14%,-11%
COc1ccc(OC)c(NC(=O)C2CCN(S(=O)(=O)c3c(C)noc3/C=C/c3ccc(C)cc3)CC2)c1,5%,.,-26%,-1%,.,.
NC(=S)NN=C1c2cc(OCCN3CCOCC3)ccc2-c2ccc(OCCN3CCOCC3)cc21,.,3.2µM*,.,-3%,1.3µM*,-7%
COc1ccc(OC)c(C(c2nnnn2C2CCCC2)N2CCN(c3ccc(F)cc3)CC2)c1 (stereo unspecified),0%,-18%,-6%,-2%,-7%,5%
COc1cc(OC)cc(C(=O)NC(=S)NNC(=O)Cc2cccs2)c1,0%,-22%,-1%,0%,-7%,-15%
CO[C@@H]1COC(=O)[C@H](CCSC)NC(=O)C/C=C\[C@@H](C)COC(=O)[C@@H]2CCCN2C(=O)C/C=C\[C@H]1C,0%[10.1 µM],-6%[10 µM],.,.,-9%[10 µM],13%
COc1ccc(OCc2nc3c4c(ncn3n2)-c2ccccc2CC42CCCC2)cc1,-2%,-8%,28µM*,10%,-3%,2%
COc1ccc(CCn2c(N)c(C(=O)NCc3ccco3)c3nc4ccccc4nc32)cc1OC,?,-11%,28µM*,-3%[38.3 µM],27%,45µM*
CCN1C(=O)c2ccccc2S(=O)c2ccc(C(=O)NCc3ccc(Cl)cc3)cc21 (stereo unspecified),0%,.,-5%,-1%,.,.

# Screening results deposited in PubChem by National Center for Advancing Translational Sciences (NCATS).
